RORgamma inh – ROR gamma (mouse) transcription inhibition. P51450. Drosophila S2 Gal4-RORgamma UAS-luciferase reporter, 20 h. Potency, µM (doses to about 53.6 µM), inactives show at the highest dose activity change, negative = inhibition, actives largely listed as inhibitors. 5.4% of 310,000 active. AID 2551; note: potency is the fitted concentration of half-maximal effect; % is set by controls: 0 for no effect and ±100 for the full control effect; nearly all actives have a fitted effect of over 60% in size
Target sequence (P51450 whole entry, looked up, the tested form may be a part): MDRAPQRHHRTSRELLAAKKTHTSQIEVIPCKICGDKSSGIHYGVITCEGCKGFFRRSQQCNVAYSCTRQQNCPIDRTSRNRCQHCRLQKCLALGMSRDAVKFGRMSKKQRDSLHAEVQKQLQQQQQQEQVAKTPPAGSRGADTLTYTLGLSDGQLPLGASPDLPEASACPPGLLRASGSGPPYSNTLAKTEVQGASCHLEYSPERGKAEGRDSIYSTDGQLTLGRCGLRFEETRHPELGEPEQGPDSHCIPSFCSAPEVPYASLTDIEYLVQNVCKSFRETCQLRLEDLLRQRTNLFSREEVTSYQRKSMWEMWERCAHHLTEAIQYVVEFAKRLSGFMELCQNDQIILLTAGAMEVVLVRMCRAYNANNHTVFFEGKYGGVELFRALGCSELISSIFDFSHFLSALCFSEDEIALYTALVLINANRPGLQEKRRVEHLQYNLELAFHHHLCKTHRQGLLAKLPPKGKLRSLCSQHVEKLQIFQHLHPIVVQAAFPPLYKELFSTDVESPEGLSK
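Using a luciferase readout, inhibitors were identified by reduced reporter activity in Drosophila cells coexpressing a copper-inducible Gal4–ROR gamma fusion and UAS-driven Photinus luciferase, incubated 20 hr after 700 uM copper sulfate.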
BCR signal inh – blocks chronic active B-cell receptor signaling; Potency, µM (doses to about 46.1 µM), for the others: at the highest dose activity change, negative = inhibition, most hits filed as inhibitors; ABC-DLBCL IkBa-CBG/CBR reporter, luminescence ratio, 4 h; 0.05% of 340,000 active; active = well fitted inhibition curve with a large enough effect in the signal ratio, with a control signal flat, not every such curve was filed as active; inconclusive = small, poorly fitted or top-dose-only effect, or effect the other way, or a change in a side signal; the % refers to the signal ratio;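 note: potency is the fitted concentration of half-maximal effect; plate controls were basal doxycycline-induced cells for no effect and cells given 10 µM MG132 for full effect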
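Concentration-response series (up to 46 uM) were applied to TMD8 dual-reporter cells for 4 h at 37C with doxycycline. Green/red ratio, after filter-overlap correction, defined %Activity; red signal alone was normalised to basal cells and zero luminescence.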
MCF10A rerep – induces DNA re-replication in MCF 10a normal breast cells | Potency, µM (titrated, usually from 46.1 µM), inactives show top-dose activity, positive = re-replication, actives largely listed as activators | 2.9% of 350,000 active | MCF 10A DNA re-replication, Hoechst nuclear intensity, 48 h | AID 624296; note: potency is the fitted concentration of half-maximal effect; % of control where 0% means no effect; nearly all actives have a fitted effect of over 50% in size
VP16 counter – inhibits Gal4-VP16 luciferase reporter, ROR gamma counter-screen; Potency, µM (top dose mostly 53.6 µM), inactives show at the top dose activity, negative = inhibition, actives largely listed as inhibitors; AID 2546; Drosophila S2 Gal4-VP16 UAS-luciferase, luminescence, 20 h; 3.5% of 310,000 active;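 note: Gal4-VP16 expression switched on by copper sulfate through the metallothionein promoter; potency is the fitted concentration of half-maximal effect; % is set by controls: 0 for no effect and ±100 for the full control effect; nearly all actives have a fitted effect of over 50% in size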
SW480 rereplic – induces DNA re-replication in SW480 colon adenocarcinoma cells | SW480 DNA re-replication, Hoechst DNA content imaging, 48 h | Potency, µM (top dose mostly 46.1 µM), for inactives: top-dose re-replication activation, hits mostly activators | 1.8% of 340,000 active | AID 624297; note: potency is the fitted concentration of half-maximal effect; % of control where 0% means no effect; nearly all actives have a fitted effect of over 55% in size
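Hoechst fluorescence of nuclei (405 nm excitation, 500-530 nm emission) measured by plate-scanning imager after 48 hr compound exposure at 37 C; re-replication scored as increased number of nuclei with elevated intensity.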
Giardia killer – kills Giardia lamblia; activity change, % at 7.66 µM, hits read low; Giardia lamblia trophozoite viability; 0.15% of 340,000 active; AID 540267; in the data active = activity change below about -80%; inconclusive = between about -30% and that limit;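 note: parasites exposed to compound for two days anaerobically before the ATP read; % is set by controls: 0 for no effect and ±100 for the full control effect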
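Compounds were tested on trophozoites seeded at 100 cells/well and held 48 hrs at 37 deg C anaerobically. An ATP-based luminescent kit measured the remaining live cells.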
Numbers without * were called inactive; ? = inconclusive; . = no result shown; [ ] = remark or other dose. In the library only some 8.3% were active in any assay of this set; here they are far more common. Unless noted, calls come from the whole dose curve; as a rule, active = well fitted curve in the direction sought with a large enough effect; inconclusive = small, poorly fitted or top-dose-only effect, or another doubt; inactive = no such curve, though single readings can be large; an effect the other way counts as inactive or inconclusive.

SMILES	RORgamma inh	BCR signal inh	MCF10A rerep	VP16 counter	SW480 rereplic	Giardia killer
O=C1CN(C(=O)Cn2ncc(Cl)c(Cl)c2=O)c2ccccc2N1	11µM*	?	1.8µM*	?	14%	3
NC(=O)c1ccccc1NC(=O)CC12CC3CC(CC(C3)C1)C2	19%[1.91 µM]	-4%	?	-1%	-60%	8
C[C@@H]1CC[C@@]2(O[C@@H](CCO)C[C@@H](O)[C@@H]2O)O1	.	.	?	.	4%	4
C/C(Cl)=C\Cn1c(O)c(N=NC(N)=S)c2ccccc21	3.5µM*	?	15%	5µM*	?	0
O=C(O)c1ccc(N/N=C/c2ccc3nccnc3c2)cc1	0.1µM*	?	-2%	0.32µM*	?	-18
CC1CN(C(=O)c2cc(-c3ccc(Cl)s3)nc3ccccc23)CC(C)O1 (centres undefined)	.	-4%	?	.	6%	1
COc1ccc(OC)c(NC(=O)COC(=O)CCc2nc3ccccc3c(=O)[nH]2)c1	.	-4%	3%	.	-3%	2
CCn1nc([N+](=O)[O-])c(C(C#N)c2nc3cc(C(F)(F)F)ccc3s2)c(Cl)c1=O (centres undefined)	?	?	29%	?	4.6µM*	-14
CC(=O)OCC(=O)[C@@]1(O)CCC2C3C[C@H](C)C4=CC(=O)C=CC4(C)C3C(O)CC21C (some centres undefined)	11%	.	-3%	-14%	-1%	.
COc1ccc(C(=O)c2cc([N+](=O)[O-])ccc2N2CCN(C)CC2)cc1	13%	?	8.2µM*	-2%	?	-8
Cc1snc2sc(C(=O)c3ccc(F)cc3)c(N)c12	21%	-1%	3%	16%	-3%	-6
O=C(OCC(=O)N1CCOCC1)c1cccc(F)c1	-4%	-21%	-6%	29%	5%	3
OCC(O)C(O)[C@H](O[C@H]1OC(CO)C(O)C(O)C1O)[C@H](O)CO (some centres undefined)	-8%	.	.	4%	.	.
O=C1C(=O)c2ncccc2-c2cccnc21	-38%	.	?	-12%	?	.
CC(C)CCNCC(=O)NC(c1ccccc1)c1ccccc1	21%	-1%	-4%	-1%	-4%	10
O=C1/C(=C/c2ccncc2)CCC/C1=C\c1ccncc1	6.3µM*	?	3.7µM*	5µM*	2.6µM*	?
COc1ccc(NC(=S)Nc2ccc3nc(C)c(C)nc3c2)cc1	11µM*	-21%	7%	-3%	-1%	0
CC(C)Oc1ccc(C(=O)NC(=S)Nc2ccc(CN3CCOCC3)cc2)cc1	7.1µM*	3%	4%	13µM*	-7%	-1
COc1ccc(-c2c3c([nH]c(=S)c2C#N)CCC3)cc1	-100%	9%	6%	?	1%	3
O=C(COc1ccc(-n2ccnc2)cc1)Nc1cccc(Cl)c1	37%	?	0%	-8%	5%	-1
CC(C)CSC1=NSC2=NC(=O)/C(=C\c3cccs3)C(=N)N12	?	?	21µM*	-15%	10%	-9
COc1cc2c(cc1OC)C(=O)N1[C@H]3c4cc(Cl)ccc4OC[C@@H]3[C@H](c3ccccc3)[C@]1(C)C(=O)N2	.	?	9.2µM*	.	?	-14
CCc1ccc(CNCCNC(=O)c2ccco2)cc1	.	.	18µM*	.	?	11
CCOC(=O)C1=CNS(=O)(=O)NC1c1ccc(C)cc1 (centres undefined)	.	-1%	8%	.	-1%[9.22 µM]	-16
Cc1ccc(NC2=NCC(Cc3ccc(Br)cc3)S2)cc1 (centres undefined)	13µM*	-14%	?	?	?	8
SMILES	RORgamma inh	BCR signal inh	MCF10A rerep	VP16 counter	SW480 rereplic	Giardia killer
CCOC(=O)C(=CNc1cc(C)ccc1-n1cccc1)C(=O)OCC	14%	-5%	5%	-2%	-8%	1
CCC(C)c1ccc(NC(=S)NCc2cccnc2)cc1 (centres undefined)	?	9%	10%	22µM*	-5%	-1
CCOC(=O)C1=C(C)NC(=O)NC1c1ccc(-c2ccc(Cl)cc2)o1 (centres undefined)	-21%	?	?	-7%	1%	3
N#Cc1c(SCC(=O)Nc2nc3ccccc3s2)sc2c(O)cc(=O)[nH]c12	.	?	?	.	18µM*	-9
COCC1CCN(C(=O)c2cc(COc3ccc4ncccc4c3)on2)CC1	?	11%	-3%	6.3µM*	1%	12
O=C(NCCc1ccccc1)c1ccc2c(c1)OCO2	2.8µM*	?	1%	5µM*	6%	?
COc1ccc2c(c1)OC[C@H]1[C@H]2N2C(=O)c3ccc(C)cc3NC(=O)[C@@]2(C)[C@H]1c1ccccc1	.	?	27%	.	14%	21
COc1cc(/C=N/Nc2nc(C)nc3c2cnn3-c2ccccc2)ccc1O	4%	6%	?	-6%	15µM*	-17
COc1cnc(-c2ccccn2)nc1Oc1ccccc1	11µM*	-1%	-17%	?	-12%	2
c1ccc2c(c1)CCN(C1CCCCC1)C2	8%	0%	?	-8%	?	25
CC1(C)CC(=O)N(Cc2ccccc2)C(=O)C1	13%	-1%	0%	9%	9.2µM*	-4
O=C(N/N=C\c1cc(Br)ccc1O)c1ccc(S(=O)(=O)N2CCCCC2)cc1	3.5µM*	2%	-4%	4µM*	4%	9
CCCCn1c(N)c(N(C)C(=O)c2ccccc2Oc2ccccc2)c(=O)[nH]c1=O	.	-10%	16%	.	?	-17
COc1ccc(CC(=O)NC2CCCc3ccccc32)cc1 (centres undefined)	16%	-3%	2%	-12%	2%	1
CCSC1=N/C(=C\c2ccc(OC)cc2)C(=O)N1	-3%	?	14%	-9%	2%	-14
N#C/C(=C\c1cccc(O)c1)C(=O)N1CCCCC1	6%[1.91 µM]	0%	18µM*	-27%	?	-12
CC(=O)c1c(N2CCN(CCO)CC2)nc(=S)n(-c2ccccc2)c1C	18%	0%	-1%	-1%	-21%	-1
Cc1ccc(-c2nc(SCC(=O)Nc3cc(S(=O)(=O)N4CCCCC4)ccc3Cl)n[nH]2)cc1	?	?	?	?	11%	-17
Cc1cccc(NC(=O)c2nc[nH]c2C(=O)N[C@@H](C)c2ccccc2)c1	.	?	?	.	0%	42
CSc1ccc(/C=N/S(=O)(=O)c2ccccc2)cc1	19%	?	-4%	2%	15%	-4
NC(=O)/C=C/C(=O)Nc1ccc(Cl)cc1	3.2µM*	?	15µM*	?	18%	-6

Compound activity deposited in PubChem by National Center for Advancing Translational Sciences (NCATS).
